# PubChem BioAssay (NCATS)
# Several values for one entry are separate records, joined by “and”; a condition that tells them apart may be missing. Equal values may be shown once. Results filed as inconclusive are left out. Entries that show only a call come without a potency. Activity calls are given as the source filed them. Unless noted, calls come from the whole dose curve; as a rule, active = well fitted curve in the direction sought with a large enough effect; inconclusive = small, poorly fitted or top-dose-only effect, or another doubt; inactive = no such curve, though single readings can be large; an effect the other way counts as inactive or inconclusive.
# Key:
# [1] = molecular target: Calcium and integrin-binding protein 1 (Homo sapiens) (UniProt Q99828); assay: Primary qHTS for Identification of Calcium Integrin Binding Protein 1 (CIB1) Competitor (AID 1508620);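 note: GST tagged CIB1 binding a fluorescein labelled alphaIIb integrin peptide tracer; top concentration of the series differs between compounds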
# Chain of Calcium and integrin-binding protein 1 (Homo sapiens) (Q99828 whole entry, looked up): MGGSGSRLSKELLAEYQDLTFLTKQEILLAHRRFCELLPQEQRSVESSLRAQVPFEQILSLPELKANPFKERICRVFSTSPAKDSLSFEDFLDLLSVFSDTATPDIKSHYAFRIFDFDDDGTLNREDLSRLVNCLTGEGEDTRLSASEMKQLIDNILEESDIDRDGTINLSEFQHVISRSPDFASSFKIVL
# In short: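 Fluorescence polarization competition: CIB1-GST (1 uM final) preincubated with compound 15 min at room temperature, then FITC-labeled alphaIIb peptide (100 nM final) added for another 15 min. Polarization read at Ex 480/Em 540.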
# [2] = Primary qHTS for small molecule stabilizers of the endoplasmic reticulum resident proteome: Secreted ER Calcium Modulated Protein (SERCaMP) assay (AID 1508630)
# In short: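 GLuc-SERCaMP-expressing SH-SY5Y cells, pretreated 16 h with compound, are challenged with thapsigargin to empty ER calcium stores; after 4 h, coelenterazine is added directly to the medium and luminescence is imaged.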
# [3] = molecular target: Cytochrome P450 2C9 (Homo sapiens) (UniProt P11712); assay: Cytochrome P450 family 2 subfamily C member 9 (CYP2C9) small molecule antagonists: luciferase biochemical (cell-free) qHTS assay (AID 1645842; active = well fitted curve in the direction sought with a large enough effect in the repeat runs; an effect the other way counts as inactive or inconclusive; note: nearly all actives have a fitted effect of over 55% in size; note: potency is the fitted concentration of half-maximal effect)
# Chain of Cytochrome P450 2C9 (Homo sapiens) (P11712 whole entry, looked up): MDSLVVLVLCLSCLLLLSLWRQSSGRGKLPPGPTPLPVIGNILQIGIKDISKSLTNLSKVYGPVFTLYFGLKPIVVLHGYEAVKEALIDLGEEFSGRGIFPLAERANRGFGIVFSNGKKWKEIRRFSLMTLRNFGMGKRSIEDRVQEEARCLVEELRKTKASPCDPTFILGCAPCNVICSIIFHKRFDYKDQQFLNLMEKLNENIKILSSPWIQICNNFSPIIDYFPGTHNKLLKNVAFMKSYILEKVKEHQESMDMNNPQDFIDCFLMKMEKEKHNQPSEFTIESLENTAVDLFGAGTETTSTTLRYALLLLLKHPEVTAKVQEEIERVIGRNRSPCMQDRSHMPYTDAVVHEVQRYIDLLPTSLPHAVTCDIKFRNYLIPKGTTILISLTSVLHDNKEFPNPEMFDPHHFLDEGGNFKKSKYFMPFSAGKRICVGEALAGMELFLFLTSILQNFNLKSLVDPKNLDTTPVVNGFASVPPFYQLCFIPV
# In short: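 Luminescence, after 20 min with luciferin detection reagent, reflected CYP2C9 turnover during a 1 h NADPH-driven reaction at 37C. Enzyme-substrate mix contained 0.4% bovine serum albumin and was preincubated with compound 10 min at room temperature.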
# [4] = Cytotoxicity counterscreen for inhibitors of SARS-CoV-2 cell entry (AID 1645845; calls by dose curve; note: nearly all actives have a fitted effect of over 50% in size)
# In short: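 Expi293F/hACE2 cells seeded overnight; cpd pin-transferred in DMSO, 1 h preincubation, + media, 48 h 37 C 5% CO2; ATPLite 1step luminescence; normalized to cells and no cells.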
# [5] = Primary qHTS to identify inhibitors of SARS-CoV-2 cell entry (AID 1645846; calls by dose curve; note: nearly all actives have a fitted effect of over 45% in size); settings: activity change, negative = inhibition: at 57.1 µM (top of the series) unless noted
# In short: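 Luminescence readout (Bright-Glo luciferase) 48 h after pseudoparticle addition. HEK293-ACE2 cells, 1500/well; compound pre-incubation 1 h; Normalized to spike PP and bald PP.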
# [6] = molecular target: Cytochrome P450 2D6 (Homo sapiens) (UniProt P10635); assay: Cytochrome P450 family 2 subfamily D member 6 (CYP2D6) small molecule antagonists: luciferase biochemical (cell-free) qHTS assay (AID 1645840; active = well fitted curve in the direction sought with a large enough effect in the repeat runs; an effect the other way counts as inactive or inconclusive; note: nearly all actives have a fitted effect of over 55% in size; note: potency is the fitted concentration of half-maximal effect)
# Chain of Cytochrome P450 2D6 (Homo sapiens) (P10635 whole entry, looked up): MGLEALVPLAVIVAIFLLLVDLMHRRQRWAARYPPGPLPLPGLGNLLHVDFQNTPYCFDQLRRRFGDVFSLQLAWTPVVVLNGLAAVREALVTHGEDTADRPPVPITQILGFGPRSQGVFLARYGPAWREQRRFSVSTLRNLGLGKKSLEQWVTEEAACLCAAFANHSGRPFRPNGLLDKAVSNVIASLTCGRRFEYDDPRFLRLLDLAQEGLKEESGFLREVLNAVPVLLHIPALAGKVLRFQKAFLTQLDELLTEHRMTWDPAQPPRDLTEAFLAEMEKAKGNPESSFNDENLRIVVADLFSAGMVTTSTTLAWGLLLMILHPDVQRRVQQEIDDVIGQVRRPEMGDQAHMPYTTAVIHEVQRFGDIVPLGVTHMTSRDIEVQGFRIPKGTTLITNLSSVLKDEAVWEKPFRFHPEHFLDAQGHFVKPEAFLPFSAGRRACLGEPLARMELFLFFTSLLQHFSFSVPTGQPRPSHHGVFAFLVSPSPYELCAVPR
# In short: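 P450-Glo luminescent screen: recombinant CYP2D6 enzyme–proluciferin substrate mix preincubated with compound 10 min at room temperature, then NADPH regeneration added for 1 h at room temperature. Detection reagent added for 20 min; luciferin light read as relative luminescence units.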
# [7] = Primary qHTS for inhibitors of nuclear receptor binding SET domain protein 2 (NSD2) in an isogenic RCH-ACV NSD2 p.E1099K mutant (9B) (AID 1645876); note: nearly all actives have a fitted effect of over 70% in size; note: potency is the fitted concentration of half-maximal effect
# [8] = Primary qHTS for inhibitors of nuclear receptor binding SET domain protein 2 (NSD2) in an RCH-ACV wild type WT cells (2C) (AID 1645877); note: nearly all actives have a fitted effect of over 70% in size; note: potency is the fitted concentration of half-maximal effect
# [9] = A High-Content qHTS Against Drug Library for the Identification of Small Molecules that Inhibit DYT1 Early Onset Primary Dystonia-Associated Cell Pathology (AID 1645839; calls by dose curve)
# In short: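 Readout: %pathology, the punctate EGFP-TorsinA distribution from imaging, as the primary channel and cell count as the toxicity counterscreen. HEK293 Flp-In cells expressing delE TorsinA were induced with tetracycline and treated with compound for 48 h.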
# [10] = molecular target: Rap guanine nucleotide exchange factor 3 (Homo sapiens) (UniProt O95398); assay: Confirmatory qHTS for agonist of cAMP-regulated guanine nucleotide exchange factor 3 (EPAC1) (AID 1645881);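 note: EPAC1 catalysed release of BODIPY-GDP from Rap1B seen as fluorescence loss; nearly all actives have a fitted effect of over 75% in size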
# Chain of Rap guanine nucleotide exchange factor 3 (Homo sapiens) (O95398 whole entry, looked up): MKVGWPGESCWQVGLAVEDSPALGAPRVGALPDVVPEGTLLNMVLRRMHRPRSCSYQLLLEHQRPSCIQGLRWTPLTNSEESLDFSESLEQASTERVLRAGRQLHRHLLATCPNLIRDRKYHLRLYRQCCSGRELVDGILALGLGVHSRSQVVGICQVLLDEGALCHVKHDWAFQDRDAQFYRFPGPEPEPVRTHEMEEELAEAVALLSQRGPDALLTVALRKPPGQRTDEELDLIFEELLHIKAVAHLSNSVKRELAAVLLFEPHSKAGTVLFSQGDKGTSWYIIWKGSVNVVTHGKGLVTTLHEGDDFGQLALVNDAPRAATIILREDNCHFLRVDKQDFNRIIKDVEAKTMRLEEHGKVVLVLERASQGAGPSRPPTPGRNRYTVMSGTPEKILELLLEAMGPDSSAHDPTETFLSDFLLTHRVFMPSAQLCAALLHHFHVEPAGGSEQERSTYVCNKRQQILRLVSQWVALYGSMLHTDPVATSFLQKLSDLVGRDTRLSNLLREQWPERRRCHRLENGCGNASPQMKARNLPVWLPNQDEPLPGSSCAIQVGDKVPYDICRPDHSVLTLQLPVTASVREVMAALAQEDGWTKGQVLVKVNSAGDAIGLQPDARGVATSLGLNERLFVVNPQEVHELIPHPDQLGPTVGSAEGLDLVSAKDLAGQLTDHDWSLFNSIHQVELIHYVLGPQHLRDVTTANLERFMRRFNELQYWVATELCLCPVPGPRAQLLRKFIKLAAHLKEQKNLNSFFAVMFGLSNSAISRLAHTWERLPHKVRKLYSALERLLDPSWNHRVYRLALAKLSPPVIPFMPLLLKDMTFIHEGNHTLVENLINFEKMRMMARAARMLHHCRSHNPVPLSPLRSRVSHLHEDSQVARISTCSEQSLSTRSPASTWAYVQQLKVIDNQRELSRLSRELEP
# [11] = molecular target: Rap guanine nucleotide exchange factor 4 (Homo sapiens) (UniProt Q8WZA2); assay: Confirmatory qHTS for agonist of cAMP-regulated guanine nucleotide exchange factor 4 (EPAC2) (AID 1645884);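 note: nucleotide exchange releases bodipy-GDP from Rap1 and this lowers its fluorescence; nearly all actives have a fitted effect of over 65% in size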
# Chain of Rap guanine nucleotide exchange factor 4 (Homo sapiens) (Q8WZA2 whole entry, looked up): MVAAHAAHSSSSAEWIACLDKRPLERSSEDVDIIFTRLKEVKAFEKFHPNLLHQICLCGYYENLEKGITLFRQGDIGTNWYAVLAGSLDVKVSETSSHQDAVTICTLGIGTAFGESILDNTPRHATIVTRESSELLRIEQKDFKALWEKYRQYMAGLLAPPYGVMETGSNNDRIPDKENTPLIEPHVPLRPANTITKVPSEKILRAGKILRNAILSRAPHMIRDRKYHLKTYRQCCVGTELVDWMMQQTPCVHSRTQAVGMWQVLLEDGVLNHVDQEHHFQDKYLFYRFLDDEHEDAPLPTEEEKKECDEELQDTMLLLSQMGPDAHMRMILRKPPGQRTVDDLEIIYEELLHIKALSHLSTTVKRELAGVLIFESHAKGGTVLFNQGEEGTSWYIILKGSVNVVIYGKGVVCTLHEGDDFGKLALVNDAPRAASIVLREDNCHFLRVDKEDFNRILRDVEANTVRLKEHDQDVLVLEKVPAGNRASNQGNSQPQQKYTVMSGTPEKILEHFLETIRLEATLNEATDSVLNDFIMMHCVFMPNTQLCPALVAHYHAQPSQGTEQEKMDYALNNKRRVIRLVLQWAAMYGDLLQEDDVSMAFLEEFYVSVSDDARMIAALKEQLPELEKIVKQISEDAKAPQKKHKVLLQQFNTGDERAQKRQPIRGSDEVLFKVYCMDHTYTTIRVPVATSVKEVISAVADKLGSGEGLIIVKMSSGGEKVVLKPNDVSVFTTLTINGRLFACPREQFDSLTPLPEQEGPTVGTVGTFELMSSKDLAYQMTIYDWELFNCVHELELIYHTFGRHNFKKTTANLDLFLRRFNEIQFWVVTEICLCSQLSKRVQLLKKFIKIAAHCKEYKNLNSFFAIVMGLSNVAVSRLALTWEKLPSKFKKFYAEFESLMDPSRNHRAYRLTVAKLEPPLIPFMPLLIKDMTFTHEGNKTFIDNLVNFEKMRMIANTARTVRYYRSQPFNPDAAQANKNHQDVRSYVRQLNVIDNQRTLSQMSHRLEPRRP
# [12] = VSVG counterscreen qHTS to identify inhibitors of SARS-CoV-2 cell entry (AID 1645847; calls by dose curve; note: potency is the fitted concentration of half-maximal effect; nearly all actives have a fitted effect of over 65% in size)
# In short: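 HEK293-ACE2 cells (Expi293F stably expressing human ACE2) were pretreated with compound for 1 h at 37 °C, then infected with MLV-based VSV-G pseudotyped particles for 48 h. Luciferase luminescence was normalized to VSV-G PP and bald PP wells.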
# [13] = molecular target: Rap guanine nucleotide exchange factor 3 (Homo sapiens) (UniProt O95398); assay: Confirmatory qHTS for antagonist of cAMP-regulated guanine nucleotide exchange factor 3 (EPAC1) (AID 1645880); note: nearly all actives have a fitted effect of over 55% in size
# In short: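 Nucleotide exchange uses 100 nM EPAC1, 250 nM RAP1B-BODIPY-GDP and 50 uM GDP, with compounds in a concentration-titration series. After 5 min at room temperature, fluorescence (480 nm ex/540 nm em) is read every 5 min for 30 min. Data are normalized to control ATA and DMSO.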
structure (smiles),measurement,setting,value
O=C(O)C(=O)c1cn(Cc2ccccc2)c2ccc(-c3ccc(OC(F)(F)F)cc3)cc12,Potency,[1],inactive
same,outcome,[2],inactive
same,Potency,[3],16.9 µM (active)
same,Potency,[4],inactive
same,"activity change, negative = inhibition",[5],-24.2%
Oc1ccc(Cl)cc1Cc1ccccc1,Potency,[1],inactive
same,outcome,[2],inactive
same,Potency,[6],29.4 µM (active)
same,Potency,[3],9.31 µM (active) and 12.3 µM (active)
same,Potency,[4],inactive
same,"activity change, negative = inhibition",[5],-21.8%
same,Potency,[7],24.6 µM (active)
same,Potency,[8],34.7 µM (active)
CC(C)(C)CC(C)(C)c1ccc(O)cc1,Potency,[1],inactive
same,outcome,[2],inactive
same,Potency,[9],inactive
same,Potency,[6],36.6 µM (active)
same,Potency,[3],11.9 µM (active) and 15.5 µM (active)
same,Potency,[7],24.3 µM (active)
same,outcome,[10],inactive
same,outcome,[11],inactive
CC(C)(C)NCC(O)c1cc(Cl)c(N)c(Cl)c1 (stereo not given),Potency,[1],inactive
same,outcome,[2],inactive
same,Potency,[9],inactive
same,Potency,[3],inactive
same,Potency,[4],inactive
same,"activity change, negative = inhibition",[5],0.184%
same,Potency,[7],inactive
same,Potency,[8],inactive
CN(C)[C@@H]1C(=O)C(C(N)=O)=C(O)[C@@]2(O)C(=O)C3=C(O)c4c(O)cccc4[C@@](C)(O)[C@H]3C[C@@H]12,Potency,[1],inactive
same,Potency,[9],inactive
same,Potency,[6],15.5 µM (active)
same,Potency,[4],inactive
same,Potency,[5],inactive
same,Potency,[7],inactive
same,Potency,[8],inactive
FC(F)(F)c1cccc(C2=CCN(CCc3ccc4ccccc4c3)CC2)c1,Potency,[1],inactive
same,outcome,[2],inactive
same,Potency,[9],inactive
same,Potency,[6],0.0098 µM (active)
same,Potency,[3],inactive
same,Potency,[4],inactive
same,Potency,[7],inactive
same,Potency,[8],inactive
CCN(CC)CCN1C(=O)CN=C(c2ccccc2F)c2cc(Cl)ccc21,Potency,[1],inactive
same,Potency,[9],inactive
same,Potency,[6],13.8 µM (active)
same,Potency,[3],inactive
same,Potency,[7],inactive
CCOC(=O)C1(c2ccccc2)CCN(CCC(C#N)(c2ccccc2)c2ccccc2)CC1,Potency,[1],inactive
same,Potency,[9],inactive
same,Potency,[6],1.74 µM (active)
same,Potency,[3],1.55 µM (active)
same,Potency,[7],5.96 µM (active)
same,Potency,[8],5.96 µM (active)
Cc1ccc(-c2nc3ccc(C)cn3c2CC(=O)N(C)C)cc1,Potency,[1],inactive
same,outcome,[2],inactive
same,Potency,[9],inactive
same,Potency,[3],inactive
same,Potency,[7],inactive
same,Potency,[8],inactive
CC(C)NCC(O)c1ccccc1Cl (stereo not given),Potency,[1],inactive
same,Potency,[9],inactive
same,Potency,[6],11 µM (active)
same,Potency,[3],inactive
same,Potency,[4],inactive
same,Potency,[5],inactive
same,Potency,[7],inactive
same,Potency,[8],inactive
CN(C)CCc1ccc(O)cc1,Potency,[1],inactive
same,outcome,[2],inactive
same,Potency,[9],inactive
same,Potency,[6],inactive
same,Potency,[3],inactive
same,Potency,[7],inactive
same,Potency,[8],inactive
CC1(C)NC(=O)N(c2ccc([N+](=O)[O-])c(C(F)(F)F)c2)C1=O,Potency,[4],inactive
CC1NCCOC1c1ccccc1 (stereo not given),Potency,[9],inactive
same,Potency,[3],inactive
same,Potency,[7],inactive
same,Potency,[8],inactive
CC1=C(C(=O)O)N2C(=O)[C@@H](NC(=O)[C@H](N)c3ccc(O)cc3)[C@H]2SC1,Potency,[4],inactive
CC[N+](CC)(CC)CC,outcome,[2],inactive
same,Potency,[9],inactive
same,Potency,[6],inactive
same,Potency,[3],inactive
same,Potency,[7],inactive
same,Potency,[8],inactive
Cc1sc2c(c1C)C(c1ccc(Cl)cc1)=N[C@@H](CC(=O)OC(C)(C)C)c1nnc(C)n1-2,outcome,[2],inactive
same,Potency,[6],inactive
same,Potency,[3],10.7 µM (active)
same,Potency,[4],inactive
same,"activity change, negative = inhibition",[5],-18.3%
same,Potency,[7],0.372 µM (active)
same,Potency,[8],0.263 µM (active)
CCC1(c2ccccc2)C(=O)NCNC1=O,Potency,[4],inactive
Clc1ccc(COC(Cn2ccnc2)c2ccc(Cl)cc2Cl)cc1 (stereo not given),Potency,[6],0.219 µM (active)
same,Potency,[12],12.1 µM (active)
same,outcome,[10],inactive
same,outcome,[11],inactive
CN(C)CCOC(c1ccc(Cl)cc1)c1ccccn1 (stereo not given),Potency,[4],inactive
CNC(=O)N1N=C(c2ccc(N)cc2)c2cc3c(cc2CC1C)OCO3 (stereo not given),outcome,[2],inactive
same,Potency,[6],inactive
same,Potency,[3],1.51 µM (active)
same,Potency,[7],3.65 µM (active)
same,Potency,[8],2.05 µM (active)
N[C@@H]1C[C@H]1c1ccccc1,outcome,[2],inactive
same,Potency,[9],inactive
same,Potency,[3],21.9 µM (active)
same,Potency,[4],inactive
same,Potency,[5],inactive
same,"activity change, negative = inhibition",[5],-29.3%
same,Potency,[7],inactive
Cc1ccc(O)c([C@H](CCN(C(C)C)C(C)C)c2ccccc2)c1,Potency,[4],inactive
CCCN(CCC)S(=O)(=O)c1ccc(C(=O)O)cc1,Potency,[4],inactive
COc1ccc(-c2cc(=S)ss2)cc1,Potency,[4],inactive
C[C@H]1O[C@@H](O[C@H]2[C@@H](O)C[C@H](O[C@H]3[C@@H](O)C[C@H](O[C@H]4CC[C@@]5(C)[C@H](CC[C@@H]6[C@@H]5CC[C@]5(C)[C@@H](C7=CC(=O)OC7)CC[C@]65O)C4)O[C@@H]3C)O[C@@H]2C)C[C@H](O)[C@@H]1O,outcome,[2],inactive
same,Potency,[6],inactive
same,Potency,[3],inactive
same,Potency,[7],16.8 nM (active) and 19.2 nM (active)
same,Potency,[8],42.2 nM (active) and 85.8 nM (active)
same,Potency,[13],inactive
same,outcome,[10],inactive
same,outcome,[11],inactive
CN1CCN(C(c2ccccc2)c2ccccc2)CC1,Potency,[4],inactive
